Assay outcomes: PubChem BioAssay, The Scripps Research Institute Molecular Screening Center
Sampled rows, rich in hits. Any-hit rate of the full collection: about 3.5%.
FBW7 act: activators of human E3 ligase FBW7; AID 1259310; Q969H0; normalized activity (activation), % at 26.1 µM; 650,000 compounds, 0.13% hits; AlphaScreen FBW7–phospho-cyclin E peptide binding, activator screen; in the data active means normalized activity above about 1.9%;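 further: purified mutant Fbw7 with reduced substrate affinity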
MITF primary: human MITF inhibition, primary screen; O75030; AlphaScreen MITF homodimerization, bead proximity signal; inhibition, % at 2.6 µM; 650,000 compounds, 0.91% hits; AID 1259374; in the data active means inhibition above about 50%;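 further: 0% = vehicle wells with protein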
TEAD-YAP block: TEAD-YAP interaction inhibition. inhibition, % at 9.12 µM. AID 1259422. HEK-TIYL cells, TEAD-Gal4/YAP UAS-luciferase luminescence. 640,000 compounds, 1.4% hits; in the data active means inhibition above about 32%;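 further: 0% = median of test compound wells and 100% = reference inhibitor wells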
GPR151 ag: human GPR151 activation | PathHunter beta-arrestin GPR151 cells, luminescence | activation, % at 11.2 µM | 650,000 compounds, 1% hits | AID 1508602; in the data active means activation above about 4.9%;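 further: 0% = median of compound wells and 100% = cells with positive control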
Target sequence (Q8TDV0 whole entry, looked up): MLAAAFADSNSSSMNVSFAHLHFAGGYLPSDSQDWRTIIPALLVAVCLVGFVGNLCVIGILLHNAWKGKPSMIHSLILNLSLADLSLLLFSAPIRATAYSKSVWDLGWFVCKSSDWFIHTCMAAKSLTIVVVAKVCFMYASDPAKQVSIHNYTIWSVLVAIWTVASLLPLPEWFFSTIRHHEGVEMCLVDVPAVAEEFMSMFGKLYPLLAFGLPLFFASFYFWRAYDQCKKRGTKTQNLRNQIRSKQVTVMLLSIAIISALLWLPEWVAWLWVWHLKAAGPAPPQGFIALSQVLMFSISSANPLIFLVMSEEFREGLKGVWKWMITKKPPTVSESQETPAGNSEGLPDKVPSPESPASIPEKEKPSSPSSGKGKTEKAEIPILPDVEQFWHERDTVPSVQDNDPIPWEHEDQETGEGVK
* hit, by the source's call.

SMILES	FBW7 act	MITF primary	TEAD-YAP block	GPR151 ag
CCOC(=O)c1cnc2c(OC)cccc2c1NCCCN(CC)CC	0	-6	83*	-1
Cc1cccc(NCc2ccccc2O)c1C	0	22	-2	1
CCOCCCNC1CCN(c2nc(C)c3cc(OC)ccc3n2)CC1	0	-5	49*	1
c1cc(-n2cnc3c(Nc4ccc(N5CCOCC5)cc4)nc(NCCN4CCOCC4)nc32)cs1	0	3	45*	0
c1cc(Nc2nc(NCCN3CCOCC3)c3ncn(-c4ccsc4)c3n2)ncn1	0	11	37*	0
COc1ccc(CCNc2nc(Nc3cnccn3)nc3c2ncn3C(C)C)cc1	0	2	36*	1
O=C(CCl)NC(c1ccccc1)c1ccc(Cl)cc1 (stereo not given)	0	9	16	3
Cc1ccc(NC(=O)COC(=O)c2ccccc2SCC2(C)NC(=O)NC2=O)cc1 (stereo not given)	0	2	-7	2
O=C(COc1ccc(F)cc1)Nc1nccs1	-1	7	-16	-8
CC(C)C(=O)N1CCN(c2ccc(NC(=O)Cc3ccccc3)cc2Cl)CC1	0	-2	14	0
CCOc1cc(/C=C2\N=C(c3ccc(C(C)(C)C)cc3)OC2=O)cc(Br)c1OC(C)=O	0	19	7	-1
CC(=O)N1/C(=C/c2ccncc2)C(=O)c2ccccc21	0	5	-1	-2
O=C(NC1CCN(Cc2ccccc2)CC1)c1ccc2nc(Nc3ccccn3)sc2c1	0	23	-18	0
COc1cccc(/C=C2\Oc3cc(O)cc(C)c3C2=O)c1	0	14	98*	-10
CCOC(=O)c1[nH]ncc1CN1CCN(Cc2ccc(OC)cc2F)C(CCO)C1 (stereo not given)	0	8	2	-2
COc1cc(/C=C(\C#N)C(=O)Nc2ccc(O)cc2)cc(Cl)c1O	0	3	54*	0
COc1ccc(CCC(=O)N2CCC3(CC2)OCc2ccccc2O3)cc1	0	0	-5	4
Cc1cc(C)c2nc(SCC(=O)N3CC(=O)Nc4ccccc43)c(C#N)cc2c1	0	-2	54*	1
COc1cccc(NC(=O)c2ccc(-c3ccc(C)cc3)nc2N(C)C)c1	0	7	-6	1
Cc1nc2ccccc2c(=O)n1/N=C/c1ccc(O)c(O)c1O	0	57*	3	0
CNC(=O)c1cc(-c2ccccc2)nc2ccccc12	0	-6	5	1
O=C(Cc1ccc(F)cc1)Nc1nncs1	0	13	-2	0
COc1ccc(OC)c(N/C=C/C(=O)c2ccccc2)c1	0	10	95*	-9
N[C@H](C(=O)O)[C@H](O)c1ccc(O)c(O)c1	0	54*	1	-2
CCOC(=O)N1CCC(n2c(SCC(=O)Nc3ccc(C)cc3)nc3ccccc3c2=O)CC1	0	4	55*	-1
SMILES	FBW7 act	MITF primary	TEAD-YAP block	GPR151 ag
COc1ccc2c(c1)OCC(c1nc3cc(-c4cn[nH]c4)c(F)cc3[nH]1)C2 (stereo not given)	0	-5	84*	0
Cc1cc(-c2ccc(S(=O)(=O)N3CCc4ccccc43)cc2)on1	0	15	58*	-1
Oc1ccc(/C=N/Nc2ncc(C(F)(F)F)cc2Cl)c(O)c1O	-1	66*	7	2
C=CCNS(=O)(=O)c1cc(C(=O)Nc2ccc(Oc3ccccc3)cc2)ccc1F	0	18	67*	0
CCOc1cc(/C=N/Nc2ccc(S(=O)(=O)O)cc2)ccc1O	0	47	18	0
CSc1ccccc1NC(=O)CN(C)CC(=O)Nc1ccc(C(N)=O)cc1	0	14	-4	1
O=C(Nc1nc([N+](=O)[O-])cs1)c1ccc(Cl)cc1Cl	0	7	88*	-9
O=C(CSc1ccc(Cl)cc1)Nc1c[nH]c(=O)[nH]c1=O	2	20	10	3
COc1cc(C2C(C#N)=C(N)Oc3ccc4ccccc4c32)cc(OC)c1OC (stereo not given)	0	4	48*	0
O=C1OC(c2cc(F)c(F)cc2Cl)=N/C1=C\c1ccc(Br)cc1	0	6	1	1
CC(C)(C)Nc1nc(NC2CCCCC2)nc(N2CCOCC2)n1	0	-3	0	1
CCc1nnc(NC(=O)CCCOc2ccccc2OC)s1	0	4	5	0
Clc1ccc(Nc2nccn3c(-c4ccoc4)cnc23)cc1	-1	12	40*	-3
O=C(CCl)NCC1(c2ccccc2)CCCC1	2	7	58*	0
Cc1cccc(Cn2c(NCc3ccco3)nc3c2c(=O)n(C)c(=O)n3C)c1	0	13	46*	0
Cc1c(Cl)cccc1NC(=O)CSC1=C(C#N)C(c2ccco2)C2=C(CCCC2=O)N1 (stereo not given)	0	49	38*	1
O=C1NC(c2ccc(F)cc2)C(C(=O)c2ccccc2)C(O)(C(F)(F)F)N1 (stereo not given)	0	1	-3	0
CC(=O)Nc1ccc(Nc2nc(-c3c(C)nc4sccn34)cs2)cc1	0	8	48*	1
c1ccc(-c2csc3ncnc(NCc4ccco4)c23)cc1	0	16	34*	2
CCOC(=O)C1CCN(c2nc(-c3ccncc3)nc3cnccc23)CC1	0	-4	33*	4
CNc1ccccc1C(=O)N/C(N)=N/c1nc(C)c2cc(OC)ccc2n1	0	8	-4	0
COc1cc(OC)cc(C(=O)N/N=C(\C)CC(=O)NCc2ccco2)c1	1	-8	51*	-1
CCOC(=O)C1CCN(c2c(Nc3ccc(C)c(F)c3)c(=O)c2=O)CC1	0	-1	-10	0
CN=c1scc(-c2ccc(OC)cc2)n1/N=C/c1ccc(C#N)cc1	0	18	-9	-3
O=C(Nc1cc([N+](=O)[O-])ccc1F)c1cccc(F)c1	0	12	34*	2
SMILES	FBW7 act	MITF primary	TEAD-YAP block	GPR151 ag
O=C(CN1C(=O)c2ccccc2C1=O)N1CCN(c2ccc(F)cc2)CC1	2.0*	26	-3	-2
COc1cc(/C=C2/C=C(c3ccc(C)cc3)OC2=O)ccc1C	0	10	32*	0
CCOCCOC(=O)C1=C(C)NC2=C(C(=O)CC(C)(C)C2)C1c1cc(OC)c(OC)c(OC)c1 (stereo not given)	0	4	7	0
c1ccc(-c2ccc(-c3nc4ccccc4s3)cc2)cc1	0	-11	92*	0
O=C(Nc1cccc(I)c1)c1ccc(Cl)c([N+](=O)[O-])c1	0	21	33*	-3
O=C(O)Cn1c(C(=O)O)cc2ccccc21	0	-8	-3	0
